# Activity calls are given as the source filed them. Unless noted, no rule for the calls is given here.
# Experiments:
# [1] = compound effects on lung adenocarcinoma cell viability – A549, calcein-AM fluorescence, 48 h, basal, profiling panel (AID 1162); details: higher = more signal; also: test concentration not given here
# [2] = compound effects on differentiated 3T3-L1 adipocyte viability – cell-based, 3T3-L1 adipocytes, calcein-AM fluorescence, 48 h, basal, profiling panel (AID 1163); details: 3T3-L1 adipocytes viability, higher = more signal; also: test concentration not given here
# [3] = compound effects on hepatocellular carcinoma cell viability – HepG2, calcein-AM fluorescence, 48 h, basal, profiling panel (AID 1164); details: higher = more signal; also: test concentration not given here
# [4] = compound effects on multiple myeloma cell viability – MM1S, calcein-AM fluorescence, 48 h, basal, profiling panel (AID 1165); details: higher = more signal;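 also: viability of MM1S multiple myeloma cells under basal unstimulated conditions; test concentration not given here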
# [5] = calcein-AM signal in unstimulated myeloma cells – cell-based, calcein-AM fluorescence, 48 h, PK04 Diversity Set, profiling panel (AID 1166); details: RPMI8226 myeloma viability, higher = more signal;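 also: cells grown under basal conditions without added stimulus; test concentration not given here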
# [6] = JC-1 mitochondrial signal, unstimulated HepG2 cells – cell-based, JC-1 fluorescence, 24 h, 100 nL compound, profiling panel (AID 1167); details: HepG2 mitochondrial potential, higher = more signal; also: test concentration not given here
# [7] = JC-1 mitochondrial signal, unstimulated adipocytes – cell-based, JC-1 fluorescence, 3T3-L1 adipocytes, 24 h, 100 nL compound, profiling panel (AID 1168); details: JC-1 mitochondrial fluorescence, higher = more signal, called active from +8 up or from −8 down; also: test concentration not given here
# [8] = JC-1 mitochondrial signal, unstimulated myeloma cells – cell-based, JC-1 fluorescence, RPMI8226, 24 h, 100 nL compound, profiling panel (AID 1169); details: JC-1 mitochondrial potential fluorescence, higher = more signal; also: test concentration not given here
# [9] = JC-1 mitochondrial signal, unstimulated MM1S myeloma – cell-based, JC-1 fluorescence, 24 h, 100 nL compound, profiling panel (AID 1170); details: MM1S mitochondrial potential, higher = more signal; also: test concentration not given here
# [10] = resazurin metabolic signal in A549 cells – cell-based, resazurin fluorescence, 24 h, PK04 Diversity Set, profiling panel (AID 1171); details: A549 viability, higher = more signal, called active from +8 up or from −8 down; also: test concentration not given here
# [11] = resazurin metabolic signal in HepG2 cells – cell-based, resazurin fluorescence, 24 h, PK04 Diversity Set, profiling panel (AID 1172); details: HepG2 viability, higher = more signal; also: test concentration not given here
# [12] = budding yeast growth changes without added modifier – OD600, strain BY4716, 24 h, basal condition, primary screen (AID 1173); details: S. cerevisiae BY4716 growth, OD600, 24 h; higher = more signal, called active from +8 up or from −8 down
# [13] = viability profiling in MM1S myeloma cells – cell-based, resazurin fluorescence, basal, 24 h, PK04 Diversity Set, profiling panel (AID 1174); details: higher = more signal, called active from +8 up or from −8 down; also: test concentration not given here
# [14] = molecular target: Dihydroorotate dehydrogenase (quinone), mitochondrial (Plasmodium falciparum (isolate 3D7)) (UniProt Q08210); experiment: inhibition of P. falciparum DHODH – biochemical, C-terminal His tag, absorbance 600 nm, primary screen (AID 1175); details: PfDHODH enzyme, DCIP absorbance 600 nm; higher = more signal, called active from +8 up or from −8 down;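 also: recombinant parasite enzyme with a five histidine tag at its C terminus; test concentration not given here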
# Sequence of Dihydroorotate dehydrogenase (quinone), mitochondrial (Plasmodium falciparum (isolate 3D7)) (Q08210 whole entry, looked up): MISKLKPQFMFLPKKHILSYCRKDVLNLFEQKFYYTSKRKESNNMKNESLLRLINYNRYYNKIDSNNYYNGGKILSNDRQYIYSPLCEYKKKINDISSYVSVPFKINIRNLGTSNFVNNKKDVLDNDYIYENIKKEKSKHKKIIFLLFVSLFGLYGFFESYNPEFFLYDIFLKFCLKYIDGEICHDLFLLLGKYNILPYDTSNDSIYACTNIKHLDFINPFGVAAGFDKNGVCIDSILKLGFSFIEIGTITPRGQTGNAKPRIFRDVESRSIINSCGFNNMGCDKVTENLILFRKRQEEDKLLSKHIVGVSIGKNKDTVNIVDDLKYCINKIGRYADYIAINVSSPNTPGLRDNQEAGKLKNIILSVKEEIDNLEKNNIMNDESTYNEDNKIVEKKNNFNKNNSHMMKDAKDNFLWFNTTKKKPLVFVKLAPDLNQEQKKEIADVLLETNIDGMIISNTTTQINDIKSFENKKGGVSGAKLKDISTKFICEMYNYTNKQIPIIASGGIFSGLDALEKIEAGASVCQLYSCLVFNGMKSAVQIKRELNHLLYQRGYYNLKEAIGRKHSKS
# [15] = inhibition of PAO1 biofilm formation – strain PAO1, LB-PBS medium, absorbance 600 nm, primary screen (AID 1176); also: test concentration not given here; details: P. aeruginosa PAO1 growth/biofilm, A600, 12 h; higher = more signal
# [16] = growth modulation of vineyard yeast isolate – strain RM11-1a, OD600, basal, 24 h, primary screen (AID 1177);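 also: cultures grown under basal conditions with no added stressor; test concentration not given here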; details: S. cerevisiae RM11-1a growth, OD600, 24 h; higher = more signal, called active from +8 up or from −8 down
# [17] = growth of efflux-deficient E. coli DRC39 – strain DRC39, OD650, 24 h, E. coli filamentation inducers, primary screen (AID 1178);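 also: growth measured as culture turbidity by optical density at 650 nm; test concentration not given here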; details: E. coli DRC39 acrAB, higher = more signal, called active from +8 up or from −8 down
# [18] = growth of efflux-deficient E. coli DRC39 – strain DRC39, OD650, 48 h, E. coli filamentation inducers, primary screen (AID 1179);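 also: screen aims at cell division blockers that make cells filament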; details: E. coli DRC39 delta-acrAB growth, higher = more signal, called active from +8 up or from −8 down
# [19] = viability profiling in RPMI8226 myeloma cells – cell-based, resazurin fluorescence, basal, 24 h, PK04 Diversity Set, profiling panel (AID 1180); details: higher = more signal;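 also: RPMI8826 multiple myeloma cell line at 5000 cells per well; test concentration not given here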
# [20] = molecular target: E3 ubiquitin-protein ligase XIAP (Homo sapiens) (UniProt P98170); experiment: small molecules binding XIAP protein – biophysical, small-molecule microarray, fluorescence 635 nm, primary screen (AID 1181); details: higher = more signal;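 also: score merges 667 nm emission and signal to noise over triplicate slides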
# Sequence of E3 ubiquitin-protein ligase XIAP (Homo sapiens) (P98170 whole entry, looked up): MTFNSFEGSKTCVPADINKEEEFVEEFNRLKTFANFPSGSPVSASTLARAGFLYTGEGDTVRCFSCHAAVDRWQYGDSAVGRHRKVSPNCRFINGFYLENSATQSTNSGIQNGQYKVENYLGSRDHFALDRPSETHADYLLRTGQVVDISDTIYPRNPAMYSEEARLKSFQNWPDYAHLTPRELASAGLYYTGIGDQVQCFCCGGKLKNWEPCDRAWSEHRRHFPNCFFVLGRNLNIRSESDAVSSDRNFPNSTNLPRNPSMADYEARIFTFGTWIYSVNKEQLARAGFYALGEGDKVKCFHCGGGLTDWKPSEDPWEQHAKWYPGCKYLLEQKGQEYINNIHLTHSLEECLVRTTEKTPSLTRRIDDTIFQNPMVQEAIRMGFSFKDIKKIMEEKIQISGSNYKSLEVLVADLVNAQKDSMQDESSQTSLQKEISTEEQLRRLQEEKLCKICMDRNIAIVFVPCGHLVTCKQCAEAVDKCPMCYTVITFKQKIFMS
SMILES,z-score [1],z-score [2],z-score [3],z-score [4],z-score [5],z-score [6],z-score [7],z-score [8],z-score [9],z-score [10],z-score [11],z-score [12],z-score [13],composite z-score [14],z-score [15],z-score [16],z-score [17],z-score [18],z-score [19],composite z-score [20]
COCCOC(=O)N1C(=O)[C@@]2(c3cc(C#CCCO)ccc31)[C@H](c1ccccc1OCCO)N1[C@H](c3ccccc3)[C@H](c3ccccc3)OC(=O)[C@H]1[C@@H]2C(N)=O,0.49,1.8,-0.112,-1.49,-4.2,0.446,1 (inactive),-1.22,-1.12,-0.0131 (inactive),-0.0989,1.42 (inactive),-1.49 (inactive),-0.0125 (inactive),-0.0199 (inactive),2.34 (inactive),0.641 (inactive),-0.605 (inactive),-1.45,-0.02
CC(C)C[C@H]1NC(=O)C([C@@H](C)OCc2ccccc2)NC(=O)[C@@]23C(=O)N[C@@H](Cc4ccccc4)C2[C@H](C)[C@@]2(C)O[C@H]2C3/C=C/C/C=C\CNC1=O (stereo not given in full),-0.469,1.9,-0.3,-0.936,-1.53,0.169,0.679 (inactive),-0.872,0.277,0.154 (inactive),-0.662,-0.0256 (inactive),-0.521 (inactive),-0.116 (inactive),0.294 (inactive),-0.3 (inactive),0.12 (inactive),-0.0809 (inactive),-0.0732,0.172
CC(C)C[C@@H]1NC(=O)[C@@]23C(=O)N[C@@H](Cc4ccccc4)C2[C@H](C)[C@@]2(C)O[C@H]2C3/C=C/C/C=C\CNC(=O)CNC1=O (stereo not given in full),0.201,0.97,-0.47,-0.288,-0.174,-0.572,-0.159 (inactive),0.149,0.694,-0.624 (inactive),-0.62,-1.68 (inactive),0.308 (inactive),-0.658 (inactive),0.437 (inactive),-0.773 (inactive),-0.229 (inactive),-0.911 (inactive),-0.139,-0.105
O=C1[C@H]2C=C(I)[C@H](C[C@@H]2c2ccccc2)[C@@]12CO2,-1.3,-0.417,-0.382,-3.18,-3,-1.74,0.789 (inactive),-1.2,-1.32,-0.122 (inactive),-0.488,-11.5 (active),-0.886 (inactive),-0.376 (inactive),0.236 (inactive),-2.23 (inactive),-0.791 (inactive),-1.24 (inactive),-0.603,-0.223
C[N+](C)(C)CCCC[C@@H]1NC(=O)[C@H]2C[C@@H](C(=O)NCCCCCNC(=O)CS)[C@@H](c3cccc(OCCO)c3)N2C1=O,0.316,0.571,-0.953,-0.631,0.37,1.09,0.127 (inactive),0.812,0.415,-0.219 (inactive),-0.226,-0.307 (inactive),0.703 (inactive),-0.867 (inactive),0.298 (inactive),-1.13 (inactive),-0.133 (inactive),-0.779 (inactive),0.401,-0.102
C#CCN1[C@@H](Cc2ccccc2)C(=O)O[C@H](Cc2ccccc2)[C@@H]1/C=C/C1CC1,-0.589,-0.488,0.196,-2,-2.16,2.46,-0.693 (inactive),-0.812,0.4,3.08 (inactive),0.642,-0.236 (inactive),1.56 (inactive),0.0255 (inactive),-0.565 (inactive),0.0761 (inactive),1.37 (inactive),1.06 (inactive),1.62,-0.208
COc1ccc(CCNC(=O)[C@@H]2c3ccccc3C(=O)N(Cc3ccccc3OC)[C@H]2c2ccc(CO)cc2)cc1,0.41,-0.219,-0.147,-0.147,0.245,1.22,-0.822 (inactive),-0.167,-0.42,1.58 (inactive),0.851,0.528 (inactive),-0.0684 (inactive),1.14 (inactive),0.264 (inactive),-0.341 (inactive),0.483 (inactive),0.258 (inactive),-0.205,-0.309
CCOc1cc(C(O)C2C=CC3C(=O)N(c4ccccc4)C(=O)C3N2Nc2ccccc2F)ccc1O (stereo not given),0.0113,0.521,0.294,-0.495,-0.18,-1.58,-0.945 (inactive),-0.853,0.699,-0.928 (inactive),-1.42,-3.57 (inactive),-0.454 (inactive),0.717 (inactive),0.931 (inactive),1.78 (inactive),-0.223 (inactive),-0.541 (inactive),-0.318,-0.273
COC(=O)C1(Cc2ccccc2)C=C2C(=C(C)C(=O)C2C)CN1 (stereo not given),-0.865,0.45,0.159,0.232,0.213,-0.237,-0.046 (inactive),0.151,-0.762,-1.21 (inactive),-0.896,1.1 (inactive),-0.86 (inactive),-1.98 (inactive),0.452 (inactive),-0.527 (inactive),0.858 (inactive),1.2 (inactive),-0.625,-0.168
CC(=O)c1ccc(C(O)C2C=CC3C(=O)N(c4ccccc4)C(=O)C3N2Nc2ccc(C(C)C)cc2)cc1 (stereo not given),-0.301,-1.69,0.123,-1.1,-0.994,-2.03,-1.56 (inactive),-0.293,-1.29,-0.532 (inactive),-0.866,-0.829 (inactive),-1.44 (inactive),0.774 (inactive),0.503 (inactive),0.677 (inactive),0.481 (inactive),0.463 (inactive),-0.721,0.102
O=C1[C@@H]2[C@@H](CC(COc3ccccc3)=C([C@H](O)CCc3ccccc3)[C@@H]2CO)C(=O)N1Cc1ccccc1,-0.137,-0.331,-1.32,-3.23,-3.48,0.325,-0.0321 (inactive),-1.04,-1.33,-0.833 (inactive),-1.38,-0.0733 (inactive),-0.577 (inactive),-2.37 (inactive),0.258 (inactive),1.47 (inactive),0.372 (inactive),0.203 (inactive),-0.664,0.15
CCCCCCc1nc(-c2ccc(-c3ccc(Cl)c(Cl)c3)o2)cc2c1[Si](C(C)C)(C(C)C)OC2,-0.567,1.84,-0.0442,-3,-4.4,-1.24,0.771 (inactive),-0.934,-1.23,1.19 (inactive),0.373,-7.31 (inactive),-0.273 (inactive),-1.97 (inactive),-0.558 (inactive),-0.878 (inactive),0.522 (inactive),0.395 (inactive),-0.151,-0.0233
C=CCC(OC(C)=O)[C@@H]1[C@@H](N(Cc2ccc(-c3cccc(C(F)(F)F)c3)o2)C(=O)Cc2ccc(F)cc2)c2cc(OCCCO)ccc2N1C(=O)Cc1ccc2ccccc2c1 (stereo not given in full),-0.92,1.1,-0.0416,-1.7,-0.261,1.8,0.978 (inactive),-0.0117,0.0602,0.623 (inactive),0.533,0.658 (inactive),0.647 (inactive),-1.35 (inactive),1.13 (inactive),-0.245 (inactive),-0.241 (inactive),-0.088 (inactive),0.0748,-0.132
Cc1ccc(S[C@]2(C(=O)NCC(F)(F)F)CC(=O)N(Cc3ccccc3C(F)(F)F)[C@@H]2c2ccc(CO)cc2)cc1,-0.859,0.0909,-0.768,-1.04,0.0646,-0.523,0.0107 (inactive),0.0145,-0.594,0.413 (inactive),-0.12,0.0386 (inactive),-0.383 (inactive),-0.631 (inactive),0.568 (inactive),-0.404 (inactive),0.334 (inactive),0.2 (inactive),-0.754,0.0256
CC(C)(C)N1CC=CC23O[C@@H]4/C=C\CCCOC(=O)C4[C@H]2C(=O)N(CCCO)[C@@H]3C1=O (stereo not given in full),-0.377,1.1,0.0723,-0.112,-0.0698,-0.794,0.822 (inactive),0.233,0.229,0.114 (inactive),0.0873,0.111 (inactive),0.0928 (inactive),-2.08 (inactive),-0.236 (inactive),-1.06 (inactive),0.0362 (inactive),-0.205 (inactive),-0.0182,-0.0626
COC(=O)[C@@]1(Cc2ccc(F)cc2)[C@H]2c3cc(C(=O)N(C)C)n(CCc4ccc(O)c(O)c4)c3C[C@H]2CN1C(=O)c1ccccc1,-0.681,-1.17,0.193,0.287,-0.238,0.86,0.243 (inactive),-0.672,-1.95,-0.238 (inactive),0.515,0.634 (inactive),-1.01 (inactive),-0.137 (inactive),-0.154 (inactive),0.232 (inactive),-0.0718 (inactive),0.157 (inactive),-0.834,0.122
O=C1C2C=CC(C(O)C3CCCCC3)N(n3cnnc3)C2C(=O)N1Cc1ccccc1 (stereo not given),-0.916,0.379,-0.611,-0.453,-0.441,-0.37,-2.27 (inactive),-0.0098,-1.04,0.714 (inactive),-0.308,0.161 (inactive),-0.196 (inactive),-0.016 (inactive),0.561 (inactive),-0.618 (inactive),0.386 (inactive),1.01 (inactive),-0.513,-0.0535
COc1ccc([Si](C)(C)[C@H]2[C@H](CC(=O)N3CCC[C@H]3CO)O[C@@]3(C(=O)N(Cc4ccc(N5CCCCC5=O)cc4)c4ccccc43)[C@@H]2C)cc1,-0.288,0.954,-0.531,-1.74,-3.5,3.5,-0.774 (inactive),-1.02,-0.184,-0.421 (inactive),-0.369,-0.0356 (inactive),-0.563 (inactive),-2.66 (inactive),-0.012 (inactive),1.57 (inactive),-0.18 (inactive),-0.244 (inactive),-0.171,0.197
